The list is not random: actives were taken first. Their share in the collection is about 11%.
IL1B secr inh = inhibitors of inflammasome signaling (IL-1 beta secretion) | THP-1 LPS/ATP IL-1B secretion, AlphaLISA, 16 h; active compounds read low | activity change, % at 57.5 µM | 360,000 compounds, 4.7% hits; in the data active = activity change below about -50%; inconclusive = mostly about -30% to -49%; also: % is scaled to controls: 0 for no effect and ±100 for the full control effect
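Secreted IL-1B measured by AlphaLISA bead assay after 16 h compound exposure of THP-1 cells; compounds (final up to 57.5 uM) added 1 h before LPS (250 ng/mL) and ATP (1.25 mM) stimulation; lower signal means less secretion.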
VP16 counter = inhibits Gal4-VP16 luciferase reporter, ROR gamma counter-screen; Drosophila S2 Gal4-VP16 UAS-luciferase, luminescence, 20 h; Potency, µM (series often up to 53.6 µM), for inactives: at the highest dose activity, negative = inhibition, most hits filed as inhibitors; 310,000 compounds, 3.5% hits; AID 2546;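 also: Gal4-VP16 expression switched on by copper sulfate through the metallothionein promoter; potency is read from the fitted curve at half-maximal effect; % is scaled to controls: 0 for no effect and ±100 for the full control effect; nearly all actives have a fitted effect of over 50% in size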
SW480 rerep = inducers of DNA re-replication in SW480 colon cancer cells; SW480 DNA re-replication, Hoechst DNA content imaging, 48 h; Potency, µM (doses to about 46.1 µM), for inactives: at the top dose re-replication activation, most hits filed as activators; 340,000 compounds, 1.8% hits; AID 624297; also: potency is read from the fitted curve at half-maximal effect; % of control where 0% means no effect; nearly all actives have a fitted effect of over 55% in size
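Cells (250 per well) received 23 nL compound or DMSO by pin tool and were kept 48 hr at 37 C, 5% CO2. Nuclei were then stained with Hoechst for 40 min and scanned for DNA content.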
MCF10A rerep = DNA re-replication induction in MCF 10a cells; MCF 10A DNA re-replication, Hoechst nuclear intensity, 48 h; Potency, µM (highest dose often 46.1 µM), inactives show top-dose activity, positive = re-replication, usual class: activators; 350,000 compounds, 2.9% hits; also: potency is read from the fitted curve at half-maximal effect; % of control where 0% means no effect; nearly all actives have a fitted effect of over 50% in size
RORgamma inh = inhibitors of mouse ROR gamma transcriptional activity; 310,000 compounds, 5.4% hits; AID 2551; Potency, µM (titrated, usually from 53.6 µM), for the others: top-dose activity change, negative = inhibition, usual class: inhibitors; Drosophila S2 Gal4-RORgamma UAS-luciferase reporter, 20 h; also: potency is read from the fitted curve at half-maximal effect; % is scaled to controls: 0 for no effect and ±100 for the full control effect; nearly all actives have a fitted effect of over 60% in size
Target sequence (P51450 whole entry, looked up, the tested form may be a part): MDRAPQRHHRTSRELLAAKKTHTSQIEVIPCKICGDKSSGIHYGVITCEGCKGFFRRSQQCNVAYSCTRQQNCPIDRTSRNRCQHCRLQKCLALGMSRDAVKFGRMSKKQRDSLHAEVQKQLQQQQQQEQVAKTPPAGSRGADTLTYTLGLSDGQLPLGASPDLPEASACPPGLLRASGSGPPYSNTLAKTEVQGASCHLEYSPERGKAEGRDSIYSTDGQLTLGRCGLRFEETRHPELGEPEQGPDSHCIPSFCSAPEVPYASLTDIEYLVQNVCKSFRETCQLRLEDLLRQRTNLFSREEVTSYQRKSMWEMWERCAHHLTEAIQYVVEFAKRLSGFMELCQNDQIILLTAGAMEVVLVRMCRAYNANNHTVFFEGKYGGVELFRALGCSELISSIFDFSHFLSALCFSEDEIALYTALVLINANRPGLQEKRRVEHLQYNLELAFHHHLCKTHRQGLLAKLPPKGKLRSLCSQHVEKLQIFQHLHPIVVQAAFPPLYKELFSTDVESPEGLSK
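Compounds are pin-transferred onto Drosophila Schneider cells expressing a copper-inducible Gal4–ROR gamma transactivation domain fusion. After 1 hr, copper sulfate is added to 700 uM final; luciferase is read 20 hr later.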
The depositor's hits bear a star; ? = inconclusive; · = no result shown; ! = not active in a repeat; [ ] = another dose, or the depositor's remark. Unless noted, calls follow the shape of the dose curve; as a rule, active = well fitted curve in the direction sought with a large enough effect; inconclusive = small, poorly fitted or top-dose-only effect, or another doubt; inactive = no such curve, though single readings can be large; an effect the other way counts as inactive or inconclusive.

SMILES	IL1B secr inh	VP16 counter	SW480 rerep	MCF10A rerep	RORgamma inh
CCN(Cc1ccc(C#CCCO)cc1)CC1CCCN(CCc2cccc(F)c2)C1 (stereo not given)	-23	1%	1%	-1%	-38%
S=C(c1ccc(-c2ccccc2Cl)o1)N1CCOCC1	-91*	10%	5%	-7%	20%
O=C(NC1CCCC1)C(C1CC1)n1c(-c2ccnc3ccccc23)nc2ccccc21 (stereo not given)	58	·	·	·	·
CCCC(=O)O[C@]1(C(=O)COC(C)=O)CC[C@H]2[C@@H]3C[C@H](F)C4=CC(=O)C=C[C@]4(C)[C@@]3(F)[C@@H](O)C[C@@]21C	-75*	-9%	-1%	17%	2%
COc1ccc(CCNc2oc(COc3ccccc3)nc2C#N)cc1	-9	2%	-1%	5%	19%
O=C1C=CN(C2OC(CO)C(O)C2O)C(=O)C1 (stereo not given)	-9	·	·	·	·
CCOC(=O)/C(=C\c1ccc(OC)c(OC)c1)C(=O)c1cccnc1	-7	-2%	20%	26µM*	-18%
COc1ccc(CN(C)CC(=O)NCC(=O)Nc2c(C)cccc2C)cc1	12	·	-6%	-10%	·
COCC(C)NC(=O)CCS(=O)(=O)c1nc(-c2ccc(OC)cc2)cc(C(F)(F)F)n1 (stereo not given)	-102*	·	9%	3.7µM*	2%[0.365 µM]
COc1cccc(/C=N/Nc2c(Cl)cncc2Cl)c1O	-7	-12%	-3%	?	15%
Cc1cc(Cl)cc(C)c1OCCn1ccnc1	160	1%	19%	?	-32%
O=C(NCC(c1cccs1)N1CCOCC1)c1ccc(Cl)nc1 (stereo not given)	29	·	?	18µM*	·
S=C(c1ccc(N2CCCC2)c(Br)c1)N1CCCCC1	-14	-22%	2%	?	20µM*
OC1(c2ccc(F)cc2)CN(c2ccccc2)C2=[N+]1CCS2 (stereo not given)	-51*	-7%	4%	?	121%
Cc1ccc(S(=O)(=O)Nc2ccc(C(=O)N3CCN(c4ccccc4O)CC3)cc2)cc1[N+](=O)[O-]	-1	·	3%	?	·
COc1ccc(OC)c(NC(=O)COC(=O)[C@H](Cc2ccccc2)NC(=O)c2ccco2)c1	16	·	-12%	4%	·
CCCn1c(SCC(=O)C(C)(C)C)nc2ccccc21	31	?	2%	?	11µM*
COc1ccc(C)cc1NC(=O)CCCN1C(=S)NC(C)(C)CC1C (stereo not given)	13	4.5µM*	0%	5%	1µM*
CCN1CCN(c2c(Cl)cccc2NC(=O)c2ccco2)CC1	-68*	-3%	-7%	-2%	-28%
O=C1NC(Cc2ccccc2)c2nc3ccccc3c(=O)n2-c2cc3ccccc3cc21 (stereo not given)	-5	·	·	·	·
O=c1oc(Nc2cccc(F)c2)nc2ccccc12	13	-16%	1%	1%	-39%
O=C(CNC(=S)NC(=O)c1ccc(F)cc1)c1ccccc1	-6	-17%	-4%	26%	11µM*
C=CCNC(=O)c1ccc([N+](=O)[O-])c(Cl)c1	-8	-4%	0%	27%	16%
CN(C)C(=O)N1CCN(S(=O)(=O)c2ccc3ccccc3c2)CC1	-11	?	-3%	7%	25%[1.91 µM]
CCOC(=O)N1c2ccccc2Sc2ccccc21	8	5%	28%	12%	15%
SMILES	IL1B secr inh	VP16 counter	SW480 rerep	MCF10A rerep	RORgamma inh
CN(C(=O)COC(=O)C1CCN(S(=O)(=O)c2c(Cl)cccc2Cl)CC1)c1ccccc1	42	·	12%	2%	·
O=C(N/N=C/c1ccc([N+](=O)[O-])s1)c1cccc(Br)c1	1	1.3µM*	10µM*	?	1.1µM*
COC1=C(Nc2ccc(OC)cc2)C(=O)c2ccccc2C1=O	?	-3%	23µM*	?	5%
CCN(C(=O)c1ccc2c(c1)OCO2)C12CC3CC(CC(C3)C1)C2	5	·	1%	3%	·
COc1ccc(Br)cc1/C=N/N1C(=O)CSC1=S	28	-24%	-14%	-2%	14µM*
COc1ccc(OC)c(/C(O)=C/C(=O)C(=O)Nc2cc(C)ccc2OC)c1	7	11µM*	3%	2%	3.5µM*
CCC(=O)NC(=S)Nc1c(C)cc(Br)cc1C	54	7.1µM*	?	5%	3.2µM*
NCCCC(N)CC(=O)NC1CNC(=O)C(C2CC(O)N=C(N)N2)NC(=O)/C(=C/NC(N)=O)NC(=O)C(CO)NC(=O)C(CO)NC1=O (stereo not given)	·	2%	-4%	-1%	5%[10 µM]
CCOC(=O)c1[nH]c(C)c(C(=O)Nc2ccccc2F)c1C	0	0%	8.2µM*	7.3µM*	-4%
CN(Cc1ccccc1)C(=O)c1ccc(Cl)c([N+](=O)[O-])c1	-90*	1%	-6%	?	?
CCC(=O)Nc1cc(ON=C(C)C)cc([N+](=O)[O-])c1	-2	0%	-5%	-3%	2%
Cc1nn(CC(=O)Nc2ccc3c(c2)nc(CCN2CCCCC2)n3C)c(=O)c2ccccc12	-12	-11%	?	16µM*	-22%
CCC1(c2ccccc2)ON(c2c(Br)cccc2Br)C1=O (stereo not given)	-97*	·	?	12µM*	·
CCOC(=O)c1c(C)c(/C=N/Nc2ccccc2)n(C)c1C	-4	4%	30%	12µM*	11%
CCCCNC(=O)CN(Cc1ccco1)S(=O)(=O)c1ccc(C(C)=O)cc1	-7	·	?	19%	·
CCC[N+](CC#Cc1ccccc1)(CCC)CC(=O)c1ccc(Cl)cc1	-71*	?	11%	?	15%
CCCCCC(=O)Nc1cccc(-c2nc3ncccc3o2)c1	-99*	-15%	27%	8%	14%
CCCOc1ccc(-c2cn3ccccc3n2)cc1	-12	?	-83%[1.84 µM]	27%	4.5µM*

High-throughput results: PubChem BioAssay, National Center for Advancing Translational Sciences (NCATS)
